Tests used:
Assay in all cases: DAPPL (digital affinity profiling via proximity ligation, sequencing); 10 mM Tris-HCl pH 7.5, 50 mM NaCl, 1 mM DTT, 4% glycerol, room temperature, 30 min; GST-TFs on glutathione beads, 16-mer random dsDNA library, 0.1% formaldehyde crosslink after washing; high values mean tight binding
Conditions in all cases: protein: recombinant; tags: N-terminal GST; dsDNA, one strand shown
FLI1 = biological target: T1, FLI1 (Homo sapiens, UniProt Q01543 1-452)
T1 sequence: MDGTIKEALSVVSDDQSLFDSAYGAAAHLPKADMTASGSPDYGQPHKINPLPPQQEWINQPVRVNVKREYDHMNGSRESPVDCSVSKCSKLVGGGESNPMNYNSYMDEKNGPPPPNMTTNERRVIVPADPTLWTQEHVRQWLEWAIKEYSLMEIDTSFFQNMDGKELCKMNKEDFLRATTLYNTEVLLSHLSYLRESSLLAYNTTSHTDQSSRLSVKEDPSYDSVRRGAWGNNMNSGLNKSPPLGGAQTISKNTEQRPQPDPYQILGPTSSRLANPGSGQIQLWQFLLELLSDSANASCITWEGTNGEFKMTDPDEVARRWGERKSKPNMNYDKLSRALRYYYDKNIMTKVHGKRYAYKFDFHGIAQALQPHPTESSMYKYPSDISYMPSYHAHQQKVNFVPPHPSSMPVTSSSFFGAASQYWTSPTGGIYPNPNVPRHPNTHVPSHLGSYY
Summary of the method: (§1)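 Sequencing on an Illumina NextSeq500 followed washing, crosslinking with 0.1% formaldehyde, proximity ligation (BsaI/T4 ligase, 1 h, 37 °C) and PCR amplification of pools that had been incubated for 30 min at room temperature with 200 nmole of a random double-stranded 16-mer DNA library in Tris/NaCl/DTT/glycerol buffer. Each pool held DNA-barcoded human transcription factors, expressed in yeast as GST fusions and captured on glutathione beads, plus a tag-only sample. Binding signal is a hexamer's read frequency for a factor divided by its frequency in the tag-only sample.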

ELK1 = biological target: T2, ELK1 (Homo sapiens, UniProt P19419 1-428)
T2 sequence: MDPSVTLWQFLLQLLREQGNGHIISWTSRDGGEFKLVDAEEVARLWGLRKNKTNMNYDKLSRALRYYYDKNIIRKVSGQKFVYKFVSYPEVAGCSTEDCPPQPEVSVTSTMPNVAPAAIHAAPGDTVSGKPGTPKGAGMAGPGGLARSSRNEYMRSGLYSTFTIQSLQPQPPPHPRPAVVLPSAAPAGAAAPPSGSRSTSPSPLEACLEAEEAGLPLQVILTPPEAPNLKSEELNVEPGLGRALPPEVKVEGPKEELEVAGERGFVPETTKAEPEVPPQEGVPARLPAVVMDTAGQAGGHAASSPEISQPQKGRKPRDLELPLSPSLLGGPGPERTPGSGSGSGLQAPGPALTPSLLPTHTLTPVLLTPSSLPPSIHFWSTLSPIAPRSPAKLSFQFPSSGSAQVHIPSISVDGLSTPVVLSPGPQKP
Summary of the method: as §1

GABPA = biological target: T3, GABPA (Homo sapiens, UniProt Q06546 1-454)
T3 sequence: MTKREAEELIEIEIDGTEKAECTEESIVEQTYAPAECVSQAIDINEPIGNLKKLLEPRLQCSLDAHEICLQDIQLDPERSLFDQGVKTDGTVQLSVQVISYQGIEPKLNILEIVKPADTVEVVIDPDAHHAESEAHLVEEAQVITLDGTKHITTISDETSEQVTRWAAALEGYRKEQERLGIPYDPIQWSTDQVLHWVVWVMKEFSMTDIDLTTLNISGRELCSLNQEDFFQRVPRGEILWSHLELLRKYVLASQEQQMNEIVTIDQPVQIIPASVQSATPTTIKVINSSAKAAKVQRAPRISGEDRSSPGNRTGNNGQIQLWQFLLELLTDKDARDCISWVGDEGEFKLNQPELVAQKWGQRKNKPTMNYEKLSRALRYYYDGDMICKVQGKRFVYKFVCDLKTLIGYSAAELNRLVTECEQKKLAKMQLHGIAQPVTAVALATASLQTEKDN
Summary of the method: as §1

ERG = biological target: T4, ERG (Homo sapiens, UniProt P11308 1-479)
T4 sequence: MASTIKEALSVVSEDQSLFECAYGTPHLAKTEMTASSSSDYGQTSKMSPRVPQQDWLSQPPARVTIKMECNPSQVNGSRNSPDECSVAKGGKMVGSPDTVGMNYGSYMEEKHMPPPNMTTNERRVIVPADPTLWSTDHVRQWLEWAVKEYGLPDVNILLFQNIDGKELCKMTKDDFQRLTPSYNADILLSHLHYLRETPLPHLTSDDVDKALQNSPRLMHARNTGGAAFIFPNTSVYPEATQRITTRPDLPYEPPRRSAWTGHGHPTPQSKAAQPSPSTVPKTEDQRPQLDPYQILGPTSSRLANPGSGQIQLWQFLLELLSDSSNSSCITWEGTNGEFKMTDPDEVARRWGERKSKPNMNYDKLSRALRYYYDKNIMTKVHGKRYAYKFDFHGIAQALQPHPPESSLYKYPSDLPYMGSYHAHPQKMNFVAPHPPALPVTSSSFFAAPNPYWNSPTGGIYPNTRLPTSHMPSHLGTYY
Summary of the method: as §1

ELF1 = ELF1 (Homo sapiens, UniProt P32519 1-619)
ELF1, sequence (P32519 whole entry): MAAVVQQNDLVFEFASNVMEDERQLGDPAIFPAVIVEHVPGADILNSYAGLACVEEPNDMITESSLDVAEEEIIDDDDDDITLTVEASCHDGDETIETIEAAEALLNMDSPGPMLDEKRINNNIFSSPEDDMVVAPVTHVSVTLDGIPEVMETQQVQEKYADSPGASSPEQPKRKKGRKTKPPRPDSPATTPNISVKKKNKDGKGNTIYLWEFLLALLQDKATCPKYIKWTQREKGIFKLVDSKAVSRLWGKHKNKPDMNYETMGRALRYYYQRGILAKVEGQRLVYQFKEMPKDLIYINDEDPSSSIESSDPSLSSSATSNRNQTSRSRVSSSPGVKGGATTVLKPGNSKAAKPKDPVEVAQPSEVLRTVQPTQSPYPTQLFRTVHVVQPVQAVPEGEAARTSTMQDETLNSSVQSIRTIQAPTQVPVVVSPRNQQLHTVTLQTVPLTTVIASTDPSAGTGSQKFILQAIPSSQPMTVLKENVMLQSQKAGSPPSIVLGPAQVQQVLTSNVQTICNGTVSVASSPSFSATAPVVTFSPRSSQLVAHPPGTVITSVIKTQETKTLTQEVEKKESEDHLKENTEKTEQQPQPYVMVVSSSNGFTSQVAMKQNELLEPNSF
Summary of the method: as §1

EHF = biological target: T5, EHF (Homo sapiens, UniProt Q9NZC4 1-300)
T5 sequence: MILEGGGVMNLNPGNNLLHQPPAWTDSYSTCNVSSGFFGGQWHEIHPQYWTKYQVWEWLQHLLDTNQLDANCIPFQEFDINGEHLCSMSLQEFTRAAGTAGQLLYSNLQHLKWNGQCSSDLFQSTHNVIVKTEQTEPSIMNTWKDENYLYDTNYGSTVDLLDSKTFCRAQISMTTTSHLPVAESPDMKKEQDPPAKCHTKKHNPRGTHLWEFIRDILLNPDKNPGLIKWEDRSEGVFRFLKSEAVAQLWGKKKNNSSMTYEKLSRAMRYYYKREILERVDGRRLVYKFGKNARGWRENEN
Summary of the method: as §1

SPI1 = SPI1 (Homo sapiens, UniProt P17947 1-270)
Summary of the method: as §1

SPIB = SPIB (Homo sapiens, UniProt Q01892 1-262)
SPIB, sequence (Q01892 whole entry): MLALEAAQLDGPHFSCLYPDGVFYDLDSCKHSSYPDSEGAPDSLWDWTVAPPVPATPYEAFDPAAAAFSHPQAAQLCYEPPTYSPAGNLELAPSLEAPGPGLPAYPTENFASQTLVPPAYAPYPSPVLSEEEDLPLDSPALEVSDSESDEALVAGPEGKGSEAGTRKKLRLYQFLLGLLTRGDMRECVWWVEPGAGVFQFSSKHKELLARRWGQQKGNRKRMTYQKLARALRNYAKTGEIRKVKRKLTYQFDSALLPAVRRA
Summary of the method: as §1

ELK3 = biological target: T6, ELK3 (Homo sapiens, UniProt P41970 1-407)
T6 sequence: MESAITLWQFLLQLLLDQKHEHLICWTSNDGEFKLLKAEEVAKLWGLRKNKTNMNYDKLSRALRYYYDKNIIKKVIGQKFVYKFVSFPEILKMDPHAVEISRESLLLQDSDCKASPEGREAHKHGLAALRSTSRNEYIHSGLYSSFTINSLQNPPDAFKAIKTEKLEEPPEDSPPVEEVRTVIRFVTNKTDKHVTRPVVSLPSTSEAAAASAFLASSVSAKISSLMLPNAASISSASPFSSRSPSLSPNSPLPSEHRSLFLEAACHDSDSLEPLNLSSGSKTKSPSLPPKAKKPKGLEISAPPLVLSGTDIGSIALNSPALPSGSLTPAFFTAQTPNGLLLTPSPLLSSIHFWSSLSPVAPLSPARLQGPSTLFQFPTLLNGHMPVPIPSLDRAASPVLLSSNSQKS
Summary of the method: as §1

Sequence	binding signal (FLI1)	binding signal (ELK1)	binding signal (GABPA)	binding signal (ERG)	binding signal (ELF1)	binding signal (EHF)	binding signal (SPI1)	binding signal (SPIB)	binding signal (ELK3)
ATATCC	2.59 fold enrichment (6-mer frequency, TF over GST control)	2.88 fold enrichment (6-mer frequency, TF over GST control)	2.45 fold enrichment (6-mer frequency, TF over GST control)	3.33 fold enrichment (6-mer frequency, TF over GST control)	2.56 fold enrichment (6-mer frequency, TF over GST control)	2.58 fold enrichment (6-mer frequency, TF over GST control)	2.43 fold enrichment (6-mer frequency, TF over GST control)	2.82 fold enrichment (6-mer frequency, TF over GST control)	2.72 fold enrichment (6-mer frequency, TF over GST control)
AAGTCC	1.21 fold enrichment (6-mer frequency, TF over GST control)	1.31 fold enrichment (6-mer frequency, TF over GST control)	1.18 fold enrichment (6-mer frequency, TF over GST control)	1.35 fold enrichment (6-mer frequency, TF over GST control)	1.23 fold enrichment (6-mer frequency, TF over GST control)	1.27 fold enrichment (6-mer frequency, TF over GST control)	1.36 fold enrichment (6-mer frequency, TF over GST control)	1.28 fold enrichment (6-mer frequency, TF over GST control)	1.27 fold enrichment (6-mer frequency, TF over GST control)
AGTATT	1.12 fold enrichment (6-mer frequency, TF over GST control)	1.19 fold enrichment (6-mer frequency, TF over GST control)	1.1 fold enrichment (6-mer frequency, TF over GST control)	1.2 fold enrichment (6-mer frequency, TF over GST control)	1.14 fold enrichment (6-mer frequency, TF over GST control)	1.15 fold enrichment (6-mer frequency, TF over GST control)	1.1 fold enrichment (6-mer frequency, TF over GST control)	1.17 fold enrichment (6-mer frequency, TF over GST control)	1.14 fold enrichment (6-mer frequency, TF over GST control)
CTCCAA	1.23 fold enrichment (6-mer frequency, TF over GST control)	1.41 fold enrichment (6-mer frequency, TF over GST control)	1.4 fold enrichment (6-mer frequency, TF over GST control)	1.32 fold enrichment (6-mer frequency, TF over GST control)	1.3 fold enrichment (6-mer frequency, TF over GST control)	1.26 fold enrichment (6-mer frequency, TF over GST control)	1.29 fold enrichment (6-mer frequency, TF over GST control)	1.31 fold enrichment (6-mer frequency, TF over GST control)	1.25 fold enrichment (6-mer frequency, TF over GST control)
TAGCCT	1.27 fold enrichment (6-mer frequency, TF over GST control)	1.21 fold enrichment (6-mer frequency, TF over GST control)	1.18 fold enrichment (6-mer frequency, TF over GST control)	1.23 fold enrichment (6-mer frequency, TF over GST control)	1.28 fold enrichment (6-mer frequency, TF over GST control)	1.26 fold enrichment (6-mer frequency, TF over GST control)	1.23 fold enrichment (6-mer frequency, TF over GST control)	1.2 fold enrichment (6-mer frequency, TF over GST control)	1.14 fold enrichment (6-mer frequency, TF over GST control)
TCCTGT	1.8 fold enrichment (6-mer frequency, TF over GST control)	1.72 fold enrichment (6-mer frequency, TF over GST control)	1.69 fold enrichment (6-mer frequency, TF over GST control)	1.94 fold enrichment (6-mer frequency, TF over GST control)	1.71 fold enrichment (6-mer frequency, TF over GST control)	1.67 fold enrichment (6-mer frequency, TF over GST control)	1.99 fold enrichment (6-mer frequency, TF over GST control)	1.88 fold enrichment (6-mer frequency, TF over GST control)	1.88 fold enrichment (6-mer frequency, TF over GST control)
AATGAC	1.36 fold enrichment (6-mer frequency, TF over GST control)	1.52 fold enrichment (6-mer frequency, TF over GST control)	1.43 fold enrichment (6-mer frequency, TF over GST control)	1.42 fold enrichment (6-mer frequency, TF over GST control)	1.36 fold enrichment (6-mer frequency, TF over GST control)	1.35 fold enrichment (6-mer frequency, TF over GST control)	1.36 fold enrichment (6-mer frequency, TF over GST control)	1.39 fold enrichment (6-mer frequency, TF over GST control)	1.44 fold enrichment (6-mer frequency, TF over GST control)
GCCTTA	1.15 fold enrichment (6-mer frequency, TF over GST control)	1.21 fold enrichment (6-mer frequency, TF over GST control)	1.26 fold enrichment (6-mer frequency, TF over GST control)	1.21 fold enrichment (6-mer frequency, TF over GST control)	1.17 fold enrichment (6-mer frequency, TF over GST control)	1.11 fold enrichment (6-mer frequency, TF over GST control)	1.13 fold enrichment (6-mer frequency, TF over GST control)	1.27 fold enrichment (6-mer frequency, TF over GST control)	1.15 fold enrichment (6-mer frequency, TF over GST control)

Source: article PMC7862700, “An all-to-all approach to the identification of sequence-specific readers for epigenetic DNA modifications on cytosine”
